We go through 29 compounds from PubChem BioAssay (NCI).

Where “and” joins values, the source holds several entries; their conditions need not be identical. Identical values can stand only once. The panel holds about 79,000 compounds, 15% with a hit somewhere; the sample as a whole holds those more often. A number with no mark means an inactive call. Calls of active or inactive are those of the source. No stated cut-off is given here; in the data, active means growth inhibition above about 70%; inactive means the rest.

Assay [1] is described as follows: NCI Yeast Anticancer Drug Screen. Data for the rad50 strain (AID 155).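 Further: 0% = growth of vehicle-only cultures of the same strain.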 The conditions noted are these: S. cerevisiae rad50 strain growth inhibition; at 50.0 µM; active compounds read high. In short, it runs like this:
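DNA repair mutant yeast, compound exposure, growth read-out; inhibition is taken relative to vehicle.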

Assay [2] in a line: NCI Yeast Anticancer Drug Screen. Data for the mec2-1 strain (AID 157). The conditions noted are these: S. cerevisiae mec2-1 strain, at 50.0 µM, active compounds read high. In short, it runs like this: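 Readout is yeast growth inhibition, normalised to vehicle-treated controls, in the mec2-1 strain exposed to compound.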
A short description of assay [3]: NCI Yeast Anticancer Drug Screen. Data for the sgs1 mgt1 strain (AID 161).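 Further: 0% = growth of cultures given vehicle only.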 Particulars: S. cerevisiae sgs1 mgt1 strain, at 50.0 µM, active compounds read high. In short, it runs like this:
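Percent growth inhibition was derived by comparing compound-exposed mutant yeast with vehicle-exposed cultures. The strain carries alterations in DNA damage repair.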

The nature of assay [4]: NCI Yeast Anticancer Drug Screen. Data for the cln2 rad14 strain (AID 165).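 Further: 0% = growth equal to vehicle treated cultures.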 The conditions noted are these: S. cerevisiae cln2 rad14 strain, at 50.0 µM, active compounds read high. In short, it runs like this: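 Relative to vehicle controls, growth inhibition of compound-treated cln2 rad14 yeast was recorded.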
A short description of assay [5]: NCI Yeast Anticancer Drug Screen. Data for the bub3 strain (AID 167). Particulars: S. cerevisiae bub3 mutant strain, at 50.0 µM, active compounds read high. The procedure, abridged: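 In this screen, a yeast mutant lacking normal mitotic checkpoint function is challenged with compound. Relative growth versus vehicle gives the inhibition value.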
The nature of assay [6]: NCI Yeast Anticancer Drug Screen. Data for the mlh1 rad18 strain (AID 175). The conditions noted are these: S. cerevisiae mlh1 rad18 strain growth inhibition; at 50.0 µM; active compounds read high. In short, it runs like this: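 Test agents were incubated with a yeast strain of defined genotype (DNA damage repair defect). Inhibition of growth was derived by comparison with vehicle-exposed cultures.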

With `COc1ccc(/C=C\c2cc(OC)c(OC)c(OC)c2)cc1OC(=O)CCC(=O)O`, the growth inhibition in assay [1] was -13.1%; in assay [2], -12.3%; in assay [3], 8.7%; in assay [4] it was 24.1%; in assay [5] it was 14.2%; in assay [6], -27.1%.

On to `O=P(O)(O)c1ccccc1` (tested in a mixture with another compound), for which the growth inhibition in assay [1] is -28.9%; in assay [2], -6.45%; in assay [3], -15.2%; in assay [4] it was -35.1%; in assay [5], -31.9%; in assay [6] it was 2.7%.

For the compound `CCCCP(=O)(CCCC)CCCC.CCCCP(=O)(CCCC)CCCC.CCCCP(=O)(CCCC)CCCC.CCCCP(=O)(CCCC)CCCC.[Ce+3].[O-][Cl+3]([O-])([O-])O`, the growth inhibition in assay [1] is 43.9%; in assay [2] it was 36.3%; in assay [3], 30.6%; in assay [4] it was 33.9%; in assay [5], 62.1%.

Turning to `CN(C)c1ccc(N=Nc2c([O-])ccc3ccccc23)cc1.[C-]#[O+].[C-]#[O+].[Ir]`, the growth inhibition in assay [1] was -7.05%; in assay [2], -14.2%; in assay [3] it was -30.2%; in assay [4], 34%; in assay [5], -10.2%; in assay [6] it was -4.7%.

As to `CCCC(C)COC(=O)Cc1ccccc1` (stereo not drawn), the growth inhibition in assay [1] was 18.3%; in assay [2], 18.2%; in assay [3], 9.55%; in assay [4], -27.9%; in assay [5], 4.3%; in assay [6], 15.2%.

Regarding `N.N.N.N.N#N.N#N.[Cl-].[Os+6]`, the growth inhibition is -25.4% in assay [1]; -24.1% in assay [2]; -34.6% in assay [3]; -7.95% in assay [4]; -35.4% in assay [5].

For the compound `COc1ccc(/C=C/C(=O)c2c(-c3ccccc3)nn(C)c(=O)c2N2CC2C)cc1` (stereo not drawn), the growth inhibition in assay [1] was -11.6%; in assay [2], 19.9%; in assay [3], -10.4%; in assay [4], -7.2%; in assay [5], -4.8%; in assay [6], -13.4%.

Regarding `CC1=C[C@H]2O[C@@H]3[C@H](O)[C@@H](O)[C@](C)(C2(COC(=O)CCl)CC1)[C@@]31CO1` (stereo partly drawn), the growth inhibition is 87% (active) in assay [1]; 89.7% (active) in assay [2]; 87.7% (active) in assay [3]; 90.2% (active) in assay [4]; 88.5% (active) in assay [5].

For `O=C1C(C(Nc2ccccc2)c2ccccc2)=C([O-])c2ccccc21.O=C1C(C(Nc2ccccc2)c2ccccc2)=C([O-])c2ccccc21.[Cu+2]` (stereo not drawn), the growth inhibition was -12% in assay [1]; -1.5% in assay [2]; -10.2% in assay [3]; 10.5% in assay [4]; 4.75% in assay [5].

Regarding `CC(C)[C@]12O[C@H]1[C@@H]1O[C@]13[C@]1(O[C@H]1C[C@H]1C4=C(CC[C@@]13C)C(=O)OC4)[C@@H]2O`, the growth inhibition in assay [1] was 4.6%; in assay [2], 2.9%; in assay [3], -20.1%; in assay [4] it was -5.1%; in assay [5], -17.2%.

Regarding `CC(NC1=NCCO1)c1ccco1` (stereo not drawn), the growth inhibition is 4.45% in assay [1]; 9.15% in assay [2]; 13.2% in assay [3]; 30% in assay [4]; 6.7% in assay [5]; -75.8% in assay [6].

Take `CC[As](CC)SC(CC[C@@H](C)C1CC[C@@]2(C)C3=C(CC[C@]12C)[C@@]1(C)CC[C@H](O)C(C)(C)[C@@H]1CC3)C(C)C` (stereo partly drawn): the growth inhibition was 3.95% in assay [1]; 17.6% in assay [2]; -8.15% in assay [3]; -21.1% in assay [4]; -1.55% in assay [5].

For `Cn1c(=S)[nH]n(CCOc2ccccc2)c1=S`, the growth inhibition in assay [1] was -7.15%; in assay [2], -5.35%; in assay [3], -5.85%; in assay [4] it was -18.4%; in assay [5] it was 3.45%; in assay [6] it was -6.05%.

`O=C(O)COc1ccccc1`: the growth inhibition in assay [1] is 10.9% and -7.6%; in assay [2], 9.2% and 1.65%; in assay [3] it was 5.8% and -36.2%; in assay [4], -16.6% and 6.7%; in assay [5], -10.2% and -17.4%; in assay [6], -13.2% and -0.15%.

Take `CCCCN1C(=O)C(=C/C=C/C=C2\Oc3ccccc3N2CCCS(=O)(=O)O)C(=O)N(CCCC)C1=S`: the growth inhibition in assay [1] is 18%; in assay [2] it was 2.9%; in assay [3] it was 3.75%; in assay [4], 15.7%; in assay [5] it was -3.9%; in assay [6], 27%.

As to `CCOC(=O)C1C(=O)C(C(=O)OCC)C2c3ccccc3-c3ccccc3C1N2C` (stereo not drawn), the growth inhibition is 29.8% in assay [1]; 7.25% in assay [2]; 35.2% in assay [3]; -7.35% in assay [4]; 8.7% in assay [5]; 15.7% in assay [6].

Turning to `COc1cc(-c2[nH]ccc2Cl)oc1C1=C2N=C3C=C2C(C(C)C)C1CCCCCCCC3` (stereo not drawn), the growth inhibition in assay [1] was 85.3% (active); in assay [2] it was 83.6% (active); in assay [3], 89% (active); in assay [4], 89.1% (active); in assay [5], 88.3% (active); in assay [6] it was 89.6% (active).

Regarding `COC(=O)C1C(O)CC2(O)CC(O)CC(O)C(O)CCC(O)CC(O)CC(=O)OC(C)C(C)C(O)C(C)/C=C/C=C/C=C/C=C/C=C/C=C/C=C/C(OC3OC(C)C(O)C(N)C3O)CC1O2` (stereo not drawn), the growth inhibition in assay [1] was -6.8%; in assay [2], 6.95%; in assay [3], -4.9%; in assay [4] it was 6.15%; in assay [5], 1.6%; in assay [6] it was -3.7%.

Regarding `c1ccc2c(c1)oc1ccccc12`, the growth inhibition was 2.05% in assay [1]; 11.3% in assay [2]; 7.2% in assay [3]; -64.5% in assay [4]; 4% in assay [5]; -4.1% in assay [6].

For `Cc1cc(C)[n+](CCc2ccccc2)c(C)c1`, the growth inhibition in assay [1] was 5.15%; in assay [2] it was 2.55%; in assay [3] it was -3.25%; in assay [4], -6.3%; in assay [5] it was 2.4%; in assay [6] it was 4.25%.

For the compound `CC1C2CCC3C(O)C2(CC(O)C2(O)C1CC(O)C2(C)C)CC3(C)O` (stereo not drawn), the growth inhibition in assay [1] was 11.6%; in assay [2] it was -24.8%; in assay [3], 6.85%; in assay [4], 13.3%; in assay [5], -5.15%; in assay [6], -4.35%.

For the compound `NC(=S)Nc1ccccc1`, the growth inhibition was 9.75% in assay [1]; -18% in assay [2]; -24.4% in assay [3]; -11.1% in assay [4]; 8.65% in assay [5]; 5.6% in assay [6].

As to `C/C=C/C(C)C1(CC)C(=O)NC(=S)NC1=O` (stereo not drawn), the growth inhibition in assay [1] is 8.8%; in assay [2], 9.65%; in assay [3], 9%; in assay [4], 10.6%; in assay [5] it was -11.3%; in assay [6] it was -13.1%.

Consider `OC1(CN2CCCCC2)N=C(c2ccccc2)c2ccsc2-n2cccc21` (stereo not drawn), for which the growth inhibition was -19.6% in assay [1]; -22.6% in assay [2]; -25.2% in assay [3]; 22.2% in assay [4]; -11.5% in assay [5]; -3% in assay [6].

As to `CC(C)CNP(=S)(NCC(C)C)c1ccccc1`, the growth inhibition in assay [1] is 4.5%; in assay [2], 12.9%; in assay [3] it was 6.7%; in assay [4], 5.55%; in assay [5], 18.9%; in assay [6] it was 21.3%.

With `CCCCCCCCCCCCBr`, the growth inhibition was 10.7% in assay [1]; -7.4% in assay [2]; -5.1% in assay [3]; -12.7% in assay [4]; -10.3% in assay [5]; -1.05% in assay [6].

As for `COC1=CC(=Nc2ccc(N(CCCl)CCCl)cc2)C=CC1=O`, the growth inhibition in assay [1] was 17.6%; in assay [2], 26.8%; in assay [3], 14.3%; in assay [4], 11.4%; in assay [5], 15.1%; in assay [6], 28.6%.

In the case of `CC([NH-])C(C)[NH-].CC([NH-])C(C)[NH-].CC([NH-])C(C)[NH-].[Cr+6]` (stereo not drawn), the growth inhibition is 9.9% in assay [1]; 22.8% in assay [2]; 10.7% in assay [3]; 2% in assay [4]; 1.9% in assay [5]; 8.15% in assay [6].

Consider `O=C(Nc1ccc(Cl)cc1C(=O)c1ccccc1)c1ccc(Cl)cc1`, for which the growth inhibition in assay [1] is -5.95%; in assay [2], 10.1%; in assay [3], 4.25%; in assay [4], -2%; in assay [5] it was 25.9%; in assay [6], 9.55%.
